Assay outcomes from PubChem.
MARV entry inh = blocks Marburg virus binding to or entry into cells | AID 540276 | Potency, µM (top dose mostly 37.8 µM), for inactives: top-dose activity change, negative = inhibition, actives largely listed as inhibitors | hit rate 1.8% among 300,000 | Marburg virus pseudotyped entry inhibition, cell reporter; calls by dose curve; tested in HEK293 cells
VACV Venus inh = inhibitors of vaccinia virus (Venus reporter) | Vaccinia virus Venus reporter expression, fluorescence | hit rate 0.46% among 330,000 | Potency, µM (series often up to 36.5 µM), for inactives: at the highest dose activity change, negative = inhibition, actives largely listed as inhibitors; calls by dose curve; tested in A549 cells; also: nearly all actives have a fitted effect of over 30% in size
HCV inhibitor = HCV inhibition. Huh7.5.1 HCVcc-Cre infection, luciferase reporter, 44 h. Potency, µM (titrated, usually from 41.8 µM), for the others: at the top dose activity change, negative = inhibition, actives largely listed as inhibitors. hit rate 3.4% among 340,000. AID 651820; active = well fitted inhibition curve with a large enough effect; inconclusive = small, poorly fitted or top-dose-only effect, or another doubt; inactive = no such curve, though single readings can be large or run the other way
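A cell-based infection assay in which seeded cells (1,000 per well) receive test compound after 4 h, are inoculated with HCVcc-Cre at approximately 0.5 moi, and are incubated 44 h before luminescence detection.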
Vaccinia mCherry = vaccinia inhibition (mCherry reporter). Vaccinia virus mCherry reporter infection, fluorescence. hit rate 0.63% among 310,000. Potency, µM (doses to about 36.5 µM), for inactives: top-dose activity change, negative = inhibition, usual class: inhibitors. AID 720579; calls by dose curve; tested in A549 cells; also: nearly all actives have a fitted effect of over 35% in size
Lassa entry inh = Lassa virus entry inhibition | Lassa virus pseudotype entry inhibition, cell reporter | Potency, µM (series often up to 37.9 µM), inactives show at the highest dose activity change, negative = inhibition, hits mostly inhibitors | hit rate 1.2% among 300,000 | AID 540256; calls by dose curve; tested in HEK293 cells; also: nearly all actives have a fitted effect of over 50% in size
Starred values were filed as active, the others as inactive; i = inactive; ? = inconclusive; . = no result shown; ! = a repeat was not active; [ ] = dose if it differs, or a comment. In the library only some 4.6% were active in any assay of this set; here they are far more common. % is scaled to controls: 0 for no effect and ±100 for the full control effect; potency is read from the fitted curve at half-maximal effect.

SMILES	MARV entry inh	VACV Venus inh	HCV inhibitor	Vaccinia mCherry	Lassa entry inh
COCCCNC1=C(Cl)C(=O)c2ccccc2C1=O	-22%[46.1 µM]	-20%	-15%	?	25%[46.1 µM]
Cc1cccc(Nc2nc(N)c([N+](=O)[O-])c(N3CCCC(C)C3)n2)c1 (configuration not stated)	?	10µM*	?	13µM*	?
O=C(NNC(=O)c1ccccc1OCc1ccccc1Cl)c1csc(N2CCOCC2)n1	.	.	10µM*	.	.
CCOC(=O)c1c(NC(=O)COC(=O)Cc2ccccc2[N+](=O)[O-])sc(C(=O)N(C)C)c1C	-4%[46.1 µM]	-10%	10µM*	-14%	1%
Cc1ccc(NC(=O)Nc2cccc(F)c2)nc1	.	.	-10%	.	.
Cc1ccc(S(=O)(=O)NCc2ccc(C(=O)N3CCN(Cc4ccccc4)CC3)cc2)cc1	?	?	4µM*	-27%	?
CCOC(=O)c1sc2nc(CC(=O)OC)nc(NCc3ccc(Cl)cc3)c2c1C	-9%	.	5.6µM*	.	-5%
COc1ccccc1NC(=O)Cn1c(C)nc2c(sc(=S)n2Cc2ccco2)c1=O	.	-5%[7.34 µM]	13µM*	-16%[7.34 µM]	.
COc1cc(CN(C)C(C)C(=O)Nc2ccc([N+](=O)[O-])cc2Cl)ccc1OC(F)F (configuration not stated)	?	-10%	?	-10%	?
C[C@H]1COC2=C1C(=O)C(=O)c1c2ccc2c1CCCC2(C)C	.	11µM*	?	11µM*	.
CN(C)C(CNC(=O)c1ccc2c(=O)n(-c3ccccc3F)c(=S)[nH]c2c1)Cc1ccccc1 (configuration not stated)	?	-6%	2.2µM*	-5%	0%
O=C(NC(=S)Nc1ccccc1N1CCCCC1)c1ccccc1	.	-23%	11µM*	?	.
COc1ccc(C)cc1NC(=O)N(C(C)C)C1CCN(C(C)=O)CC1	-6%[46.1 µM]	-4%	.	-2%	-4%[46.1 µM]
Cc1ncoc1C(=O)N1CCOc2ccc(CN3CCN(c4ccccn4)CC3)cc2C1	.	-9%	.	-11%	.
Cc1oc(-c2cccc(Cl)c2)nc1Cn1c(SCc2ccccc2F)nc2ccncc21	?	-12%	.	-15%	22%[46.1 µM]
Cc1ccc2c(c1)C(N1CCN(C)CC1)=Nc1cccnc1N2	11µM*!	.	.	.	8%
CCC(=O)Nc1cc(-c2nc3ccccc3s2)c(Cl)cc1Cl	-2%[46.1 µM]	-8%	.	-2%	-3%[46.1 µM]
O=C(O)c1cccc(C(=O)Nc2cccc(NC(=O)C3CCCO3)c2)c1 (configuration not stated)	11µM*	-15%	28%	i	10µM*
O=c1cc(-c2ccccc2Cl)oc2c(NS(=O)(=O)c3cc(Cl)cc(Cl)c3O)ccc(O)c12	-2%	13µM*	?	?	-5%
Cc1sc2ncnc(N3CCN(S(=O)(=O)c4ccc(Br)cc4)CC3)c2c1C	3%	-14%	.	i	-15%
CN(C)c1cc(NC(=O)CN2CCCC2)c2ccccc2n1	10µM*	-2%	?	7%	6%[46.1 µM]
COc1ccc(Br)cc1CN1CCCC(C(=O)N2CCCCCC2)C1 (configuration not stated)	?	-26%	3.2µM*	.	?
CC1CCN(c2nc(-c3cccnc3)nc3scc(-c4ccccc4)c23)CC1	.	.	22µM*	.	.
Cc1ccnc2ccc(Br)cc12	.	-3%	.	-10%	.
Cc1ccc(NC(=O)c2sc3ncn(Cc4cccc(F)c4)c(=O)c3c2C)c(Br)c1	.	-8%	.	-12%	19%[46.1 µM]
SMILES	MARV entry inh	VACV Venus inh	HCV inhibitor	Vaccinia mCherry	Lassa entry inh
C[C@@H]1C[C@@H](CC(=O)NCC2Cc3cccc(-c4ccncc4)c3O2)NC(=S)N1 (some centres not stated)	.	-26%	.	i	.
CC(=O)c1cccc(NC(=O)/C=C/c2ccc([N+](=O)[O-])s2)c1	?	2%	?	-6%	7.1µM*
c1cc(Nc2ncnc3sccc23)cc(-c2nnc3n2CCCCC3)c1	2%	.	10µM*	.	2%
OC(CN1C=CCc2ccccc21)c1ccc(Cl)cc1Cl (configuration not stated)	.	-15%	.	16%	.
Cn1cc(/C=C/c2cc[n+](C)cc2)c2cc(Cl)ccc21	?	-3%	?	?	?
Cc1cc(/C=C2\C=Cc3ccccc32)cc(C)c1N	.	-21%	.	17%	.
c1ccc2c(c1)sc[n+]2CCC1CCCCC1	.	-6%	.	-7%	.
COc1ccccc1C(=O)N(Cc1cc2cccc(C)c2nc1N1CCC(O)CC1)C1CC1	.	5%	.	-14%	.
COc1cccc(C(=O)/C=C/c2ccc(OCC#N)c(OC)c2)c1	15µM*	?	?	?	?
CC(C)Oc1cccc(C(=O)Nc2ccc3oc(-c4ccccc4)nc3c2)c1	.	-23%	.	-22%	-26%[46.1 µM]
Cc1cccc(-c2noc(-c3cccnc3NCc3ccccc3Cl)n2)c1	17%[46.1 µM]	-2%	.	-2%	-1%[46.1 µM]
Cc1nc2c(sc(=S)n2Cc2ccco2)c(=O)n1CC(=O)Nc1cc(F)ccc1F	.	.	13µM*	.	.
Cc1ccc(-n2nc(CO)c(C(=O)NCc3cccs3)n2)cc1C	0%[46.1 µM]	-20%	.	-9%	?
CCCCCc1cc(=O)oc2c(C(CCN3CCCCC3)c3cc(OC)c(OC)c(OC)c3)c(OC)cc(OC)c12 (configuration not stated)	.	16µM*	?	?	.
Cc1ccc(C(=O)Nc2nnc(S(=O)(=O)N(C)Cc3ccc(Cl)cc3)s2)cc1	.	-6%	.	-13%	10%[46.1 µM]
O=C(NN=C(c1ccccc1)c1ccccn1)c1ccccc1	6.3µM*	?	2.5µM*	2µM*	?
CON(c1nc(Cl)nc(N(C)C)n1)S(=O)(=O)c1ccccc1Cl	-1%	?	2%	.	13µM*
CCOc1ccc(OCc2ccc(C(=O)NN=Cc3ccc[nH]3)cc2)cc1	0.28µM*	?	0.56µM*	?	?
COc1ccc(Oc2c(Cl)cnn(-c3ccc(F)cc3)c2=O)cc1	?	-8%	?	.	?
Cc1cccc2c(SCC(N)=O)nc(-c3ccccc3)nc12	.	.	7.1µM*	.	.
Cn1cc(CN2CCCC(C(=O)Nc3cccc(-c4cc5ccccc5[nH]4)c3)C2)cn1 (configuration not stated)	?	?	7.1µM*	?	?
O=[N+]([O-])c1cc(Cl)cc(/C=N/Nc2nc3ccccc3s2)c1O	?	-16%	11µM*	-11%	?
